From PubChem BioAssay AID743364 (National Center for Advancing Translational Sciences (NCATS), 2014)
Activity calls are given as the source filed them. Calls follow the shape of the dose curve; as a rule, active = well fitted curve in the direction sought with a large enough effect; inactive = no such curve, though single readings can be large or run the other way.

test: qHTS profiling of inhibitors of Plasmodium falciparum (3D7) proliferation (acoustic dispense); details: P. falciparum 3D7 in erythrocytes, SYBR Green, 72 h; series mostly up to 49.8 µM

outcome, inactive:
Nc1ccc(-c2ccc3ncc4ccc(=O)n(-c5cccc(C(F)(F)F)c5)c4c3c2)cn1
C=CCNC1=C2C[C@@H](C)C[C@H](OC)[C@@H](O)[C@@H](C)C=C(C)[C@H](OC(N)=O)[C@@H](OC)C=CC=C(C)C(=O)NC(=CC1=O)C2=O
CSc1cccc(Nc2ncc3cc(-c4c(Cl)cccc4Cl)c(=O)n(C)c3n2)c1
CCS(=O)(=O)Nc1ccc2[nH]c(O)c(C(=Nc3ccc(CN4CCCCC4)cc3)c3ccccc3)c2c1
CO[C@H]1C=CO[C@@]2(C)Oc3c(C)c(O)c4c(O)c(c(C=NN5CCN(C)CC5)c(O)c4c3C2=O)NC(=O)C(C)=CC=C[C@H](C)[C@H](O)[C@@H](C)[C@@H](O)[C@@H](C)[C@H](OC(C)=O)[C@H]1C
CCN(CC)Cc1cc(Nc2ccnc3cc(Cl)ccc23)ccc1O
CCCC[C@@H]1C[C@@H](C(=O)NC([C@H](C)Cl)[C@H]2O[C@H](S)[C@H](O)[C@@H](O)[C@@H]2O)N(C)C1 (some centres undefined)
CCCCN(CCCC)CCC(O)c1cc2c(Cl)cc(Cl)cc2c2cc(C(F)(F)F)ccc12 (centres undefined)
COc1ccc(-c2nc(N3CCOCC3)c3sc(CN(C)c4ncc(C(=O)NO)cn4)cc3n2)cn1
CS[C@H]1SC[C@@H]2C(=O)N(C)[C@H](C(C)C)C(=O)OC[C@H](NC(=O)c3cnc4ccccc4n3)C(=O)N[C@H](C)C(=O)N(C)[C@@H]1C(=O)N(C)[C@H](C(C)C)C(=O)OC[C@H](NC(=O)c1cnc3ccccc3n1)C(=O)N[C@H](C)C(=O)N2C
O=C(Nc1cn[nH]c1-c1nc2ccc(CN3CCOCC3)cc2[nH]1)NC1CC1
C1CCC(C(CC2CCCCN2)C2CCCCC2)CC1 (centres undefined)
C=CCNc1c(O)cc2c(O)c1C[C@@H](C)C[C@H](OC)[C@@H](O)[C@@H](C)C=C(C)[C@H](OC(N)=O)[C@@H](OC)C=CC=C(C)C(=O)N2
CCOC(=O)[C@H](CCc1ccccc1)N[C@H]1CS[C@H](c2cccs2)CN(CC(=O)O)C1=O
CN(C)c1ccc2nc3ccc(=[N+](C)C)cc-3sc2c1
CCCCN(CCCC)CC(O)c1cc(Cl)cc2c1-c1ccc(Cl)cc1C2=Cc1ccc(Cl)cc1 (centres undefined)
CN[C@@H]1C[C@H]2O[C@@](C)([C@H]1OC)n1c3ccccc3c3c4c(c5c6ccccc6n2c5c31)C(=O)N[C@H]4O
Cc1[nH]c2ccccc2c1CCNCc1ccc(C=CC(=O)NO)cc1
COc1ncnc(NS(=O)(=O)c2ccc(N)cc2)c1OC
COc1cc(NCc2ccc3nc(N)nc(N)c3c2C)cc(OC)c1OC
c1cncc(CN2CCC(n3ncc4c(N5CCOCC5)nc(-c5ccc6[nH]ccc6c5)nc43)CC2)c1
CCN(CC)CCNC(=O)c1c(C)[nH]c(C=C2C(=O)Nc3ccc(F)cc32)c1C
Cc1nc2c(C#N)cccc2n1-c1ccc(C(=O)NC2CC2)s1
CC(C)C[C@H](NC(=O)[C@H](CCc1ccccc1)NC(=O)CN1CCOCC1)C(=O)N[C@@H](Cc1ccccc1)C(=O)N[C@@H](CC(C)C)C(=O)[C@@]1(C)CO1
CC[C@@]1(O)C[C@H](O[C@H]2C[C@H](N(C)C)[C@H](O[C@H]3C[C@H](O)[C@H](O[C@H]4CCC(=O)[C@H](C)O4)[C@H](C)O3)[C@H](C)O2)c2c(cc3c(c2O)C(=O)c2c(O)cccc2C3=O)[C@@H]1C(=O)OC
C[C@H](Cn1cnc2c(N)ncnc21)OCP(=O)(O)O
C=CCn1c(=O)c2cnc(Nc3ccc(N4CCN(C)CC4)cc3)nc2n1-c1cccc(C(C)(C)O)n1
CCNC(=O)c1noc(-c2cc(C(C)C)c(O)cc2O)c1-c1ccc(CN2CCOCC2)cc1
CC(C)n1nc(-c2ccc3oc(N)nc3c2)c2c(N)ncnc21
C[C@@H]1CCC2[C@@H](C)[C@@H](O)O[C@@H]3O[C@@]4(C)CC[C@@H]1[C@@]23OO4 (some centres undefined)
C=C[C@@H]1CN2CCC1C[C@@H]2C(O)c1ccnc2ccc(OC)cc12 (some centres undefined)
O=C(Nc1ccc([N+](=O)[O-])cc1Cl)c1cc(Cl)ccc1O

Activity change, inactive:
CCCCCCOC(=O)C1(O)CC2OC1(C)n1c3ccccc3c3c4c(c5c6ccccc6n2c5c31)C(=O)NC4 (centres undefined) 34.6% [at 1.88 µM]
CCC(C=C[C@@H]1OC(=O)C=C[C@H]1C)=C[C@H](C)CC=CC(C)=C[C@@H](C)C(=O)[C@@H](C)[C@H](O)[C@@H](C)CC(C)=CC(=O)O 22.5% [at 1.88 µM]
